# Test results from the supplement of paper PMC10382584, “Macrocyclization of linear molecules by deep learning to facilitate macrocyclic drug candidates discovery” (Nature Communications, 2023).
# Compound: Cc1cnc(Nc2ccc(OCCN3CCCC3)cc2)nc1Nc1cccc(S(=O)(=O)NC(C)(C)C)c1 [Fedratinib]
# Experiment: percent of DMSO control binding (KINOMEscan); higher = weaker binding / less inhibition; extreme values may be limits of the assay
# Conditions: concentration: 100 nM
# UniProt Q8TBX8, sequence (Q8TBX8 whole entry): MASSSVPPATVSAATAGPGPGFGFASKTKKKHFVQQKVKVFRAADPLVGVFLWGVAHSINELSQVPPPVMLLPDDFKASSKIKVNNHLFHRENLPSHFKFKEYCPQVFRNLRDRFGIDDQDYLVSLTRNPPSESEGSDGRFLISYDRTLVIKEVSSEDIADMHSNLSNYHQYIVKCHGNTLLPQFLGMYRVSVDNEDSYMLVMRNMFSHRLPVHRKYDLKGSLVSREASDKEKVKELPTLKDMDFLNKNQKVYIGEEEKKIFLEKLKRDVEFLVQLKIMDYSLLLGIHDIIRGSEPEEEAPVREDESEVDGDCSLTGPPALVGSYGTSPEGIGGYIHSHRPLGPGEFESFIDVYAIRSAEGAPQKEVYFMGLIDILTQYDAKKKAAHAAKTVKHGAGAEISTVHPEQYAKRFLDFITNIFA
# UniProt Q6P3R8, sequence (Q6P3R8 whole entry): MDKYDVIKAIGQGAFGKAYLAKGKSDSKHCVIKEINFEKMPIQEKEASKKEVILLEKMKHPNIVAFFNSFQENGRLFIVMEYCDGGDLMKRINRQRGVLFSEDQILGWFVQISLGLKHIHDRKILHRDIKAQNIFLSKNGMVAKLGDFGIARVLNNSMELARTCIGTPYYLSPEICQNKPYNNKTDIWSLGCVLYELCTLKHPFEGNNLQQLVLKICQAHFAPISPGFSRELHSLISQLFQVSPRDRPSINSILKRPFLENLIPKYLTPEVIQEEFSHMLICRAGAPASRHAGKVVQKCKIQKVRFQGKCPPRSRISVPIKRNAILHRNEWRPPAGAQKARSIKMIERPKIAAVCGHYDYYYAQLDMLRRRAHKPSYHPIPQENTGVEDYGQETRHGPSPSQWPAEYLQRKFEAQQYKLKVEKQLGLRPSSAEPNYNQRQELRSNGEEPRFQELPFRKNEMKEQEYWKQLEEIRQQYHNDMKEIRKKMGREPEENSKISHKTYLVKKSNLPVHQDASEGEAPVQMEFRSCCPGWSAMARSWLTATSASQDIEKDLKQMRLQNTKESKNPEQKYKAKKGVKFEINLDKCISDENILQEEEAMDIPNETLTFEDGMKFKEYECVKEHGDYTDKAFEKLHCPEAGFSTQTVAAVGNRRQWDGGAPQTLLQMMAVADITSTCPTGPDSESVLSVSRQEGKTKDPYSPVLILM
# UniProt Q15418, sequence (Q15418 whole entry, looked up): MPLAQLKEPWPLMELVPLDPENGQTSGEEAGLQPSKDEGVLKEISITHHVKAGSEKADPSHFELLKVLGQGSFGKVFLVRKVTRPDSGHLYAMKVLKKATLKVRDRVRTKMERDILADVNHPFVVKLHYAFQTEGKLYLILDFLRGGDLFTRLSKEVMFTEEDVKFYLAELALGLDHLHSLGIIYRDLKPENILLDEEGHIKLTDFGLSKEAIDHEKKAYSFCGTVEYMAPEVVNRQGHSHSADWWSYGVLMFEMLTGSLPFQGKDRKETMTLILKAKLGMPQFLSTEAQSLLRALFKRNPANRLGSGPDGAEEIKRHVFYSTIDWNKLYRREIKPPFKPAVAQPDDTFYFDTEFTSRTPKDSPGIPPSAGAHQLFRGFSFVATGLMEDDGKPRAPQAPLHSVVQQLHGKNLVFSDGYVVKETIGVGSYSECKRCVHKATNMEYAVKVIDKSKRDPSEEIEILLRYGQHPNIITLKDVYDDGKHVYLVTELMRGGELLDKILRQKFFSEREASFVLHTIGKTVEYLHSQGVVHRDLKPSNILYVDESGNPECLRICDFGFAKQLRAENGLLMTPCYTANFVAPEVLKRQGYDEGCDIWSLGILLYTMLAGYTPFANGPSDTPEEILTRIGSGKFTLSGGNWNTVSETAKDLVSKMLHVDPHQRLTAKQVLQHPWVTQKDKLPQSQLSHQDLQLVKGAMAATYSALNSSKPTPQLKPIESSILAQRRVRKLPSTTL
# UniProt Q13882, sequence (Q13882 whole entry, looked up): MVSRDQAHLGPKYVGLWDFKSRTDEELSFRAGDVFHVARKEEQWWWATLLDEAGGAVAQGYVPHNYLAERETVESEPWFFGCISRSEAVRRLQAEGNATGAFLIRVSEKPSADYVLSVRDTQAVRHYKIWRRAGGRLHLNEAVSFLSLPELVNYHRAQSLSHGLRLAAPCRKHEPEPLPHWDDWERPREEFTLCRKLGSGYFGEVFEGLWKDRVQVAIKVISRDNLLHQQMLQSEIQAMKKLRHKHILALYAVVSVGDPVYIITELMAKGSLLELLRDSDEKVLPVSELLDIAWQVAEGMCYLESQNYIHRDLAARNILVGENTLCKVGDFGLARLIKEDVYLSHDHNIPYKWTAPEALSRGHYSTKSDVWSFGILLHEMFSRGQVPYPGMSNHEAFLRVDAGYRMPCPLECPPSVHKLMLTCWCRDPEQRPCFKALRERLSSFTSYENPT
# UniProt O95747, sequence (O95747 whole entry, looked up): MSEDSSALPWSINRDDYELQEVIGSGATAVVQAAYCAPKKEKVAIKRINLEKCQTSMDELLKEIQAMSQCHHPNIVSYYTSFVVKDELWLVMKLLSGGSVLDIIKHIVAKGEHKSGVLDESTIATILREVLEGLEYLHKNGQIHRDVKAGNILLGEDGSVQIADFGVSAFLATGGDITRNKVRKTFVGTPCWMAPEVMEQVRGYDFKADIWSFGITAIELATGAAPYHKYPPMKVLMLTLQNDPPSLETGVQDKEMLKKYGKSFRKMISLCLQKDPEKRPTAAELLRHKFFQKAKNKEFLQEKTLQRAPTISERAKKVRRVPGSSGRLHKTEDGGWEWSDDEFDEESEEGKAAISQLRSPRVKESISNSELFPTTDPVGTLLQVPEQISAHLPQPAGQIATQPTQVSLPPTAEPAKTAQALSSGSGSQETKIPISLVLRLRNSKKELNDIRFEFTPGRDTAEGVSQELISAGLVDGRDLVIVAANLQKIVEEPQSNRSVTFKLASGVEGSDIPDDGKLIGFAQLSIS
# UniProt Q9BUB5, sequence (Q9BUB5 whole entry, looked up): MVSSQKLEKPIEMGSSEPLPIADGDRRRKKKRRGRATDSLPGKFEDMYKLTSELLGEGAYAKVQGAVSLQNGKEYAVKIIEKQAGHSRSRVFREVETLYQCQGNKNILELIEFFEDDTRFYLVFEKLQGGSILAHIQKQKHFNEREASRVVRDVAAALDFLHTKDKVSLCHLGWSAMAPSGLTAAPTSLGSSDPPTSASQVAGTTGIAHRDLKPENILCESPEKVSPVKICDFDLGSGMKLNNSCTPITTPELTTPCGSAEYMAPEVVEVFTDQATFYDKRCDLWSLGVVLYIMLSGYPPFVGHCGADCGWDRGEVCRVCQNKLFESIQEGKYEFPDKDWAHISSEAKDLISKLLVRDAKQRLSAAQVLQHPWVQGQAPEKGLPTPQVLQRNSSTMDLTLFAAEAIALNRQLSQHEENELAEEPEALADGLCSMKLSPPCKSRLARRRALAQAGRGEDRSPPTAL
# UniProt Q9UIK4, sequence (Q9UIK4 whole entry, looked up): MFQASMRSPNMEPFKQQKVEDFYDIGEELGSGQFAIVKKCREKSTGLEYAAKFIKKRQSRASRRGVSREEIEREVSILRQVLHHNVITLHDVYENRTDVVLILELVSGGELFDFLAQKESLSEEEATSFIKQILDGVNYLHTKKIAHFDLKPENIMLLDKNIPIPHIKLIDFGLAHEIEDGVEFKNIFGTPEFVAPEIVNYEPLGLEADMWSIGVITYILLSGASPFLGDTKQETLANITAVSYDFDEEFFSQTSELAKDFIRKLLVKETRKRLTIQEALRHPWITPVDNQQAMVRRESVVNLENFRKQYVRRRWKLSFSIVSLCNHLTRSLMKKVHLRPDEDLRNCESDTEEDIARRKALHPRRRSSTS
# UniProt P21709, sequence (P21709 whole entry): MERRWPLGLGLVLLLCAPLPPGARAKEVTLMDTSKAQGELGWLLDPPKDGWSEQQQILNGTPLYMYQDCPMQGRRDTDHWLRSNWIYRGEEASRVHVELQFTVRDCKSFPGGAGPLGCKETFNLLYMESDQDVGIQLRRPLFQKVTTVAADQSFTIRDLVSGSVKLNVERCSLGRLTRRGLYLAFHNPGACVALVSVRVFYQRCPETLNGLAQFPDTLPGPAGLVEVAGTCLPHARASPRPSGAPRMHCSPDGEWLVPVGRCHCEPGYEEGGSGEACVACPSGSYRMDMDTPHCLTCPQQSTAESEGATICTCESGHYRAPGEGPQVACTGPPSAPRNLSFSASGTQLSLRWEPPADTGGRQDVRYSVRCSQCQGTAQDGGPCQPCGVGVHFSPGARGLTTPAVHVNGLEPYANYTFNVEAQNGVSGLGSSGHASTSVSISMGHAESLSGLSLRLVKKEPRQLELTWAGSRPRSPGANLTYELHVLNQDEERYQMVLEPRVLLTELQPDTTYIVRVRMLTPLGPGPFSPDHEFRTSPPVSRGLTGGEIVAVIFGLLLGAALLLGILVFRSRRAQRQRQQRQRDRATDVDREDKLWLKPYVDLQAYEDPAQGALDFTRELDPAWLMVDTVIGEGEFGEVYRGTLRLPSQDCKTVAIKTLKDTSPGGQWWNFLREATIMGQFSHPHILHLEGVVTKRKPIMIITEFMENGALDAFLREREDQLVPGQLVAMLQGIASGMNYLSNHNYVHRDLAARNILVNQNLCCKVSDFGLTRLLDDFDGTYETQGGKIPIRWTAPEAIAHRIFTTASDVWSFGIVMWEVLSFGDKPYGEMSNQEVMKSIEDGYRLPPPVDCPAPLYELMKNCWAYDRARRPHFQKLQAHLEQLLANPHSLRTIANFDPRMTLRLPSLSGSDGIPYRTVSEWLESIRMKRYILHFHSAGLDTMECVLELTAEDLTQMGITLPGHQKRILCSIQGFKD
# UniProt P50750, sequence (P50750 whole entry): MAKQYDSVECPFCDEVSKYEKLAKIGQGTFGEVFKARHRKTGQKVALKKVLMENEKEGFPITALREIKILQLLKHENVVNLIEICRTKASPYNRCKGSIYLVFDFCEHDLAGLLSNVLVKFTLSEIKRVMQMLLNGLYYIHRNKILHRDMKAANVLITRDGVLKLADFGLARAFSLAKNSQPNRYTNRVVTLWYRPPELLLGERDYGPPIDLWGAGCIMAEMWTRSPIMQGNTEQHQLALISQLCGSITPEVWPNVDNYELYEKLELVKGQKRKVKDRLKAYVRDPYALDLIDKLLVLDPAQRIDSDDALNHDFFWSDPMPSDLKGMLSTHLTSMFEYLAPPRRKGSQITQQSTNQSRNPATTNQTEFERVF
row,Target,percent of DMSO control binding
1,CDKL5 (UniProt O76039),91%
2,BRK (UniProt Q13882),87%
3,MAP3K4 (UniProt Q9Y6R4),77%
4,SYK (UniProt P43405),100%
5,RSK1(Kin.Dom.2-C-terminal) (UniProt Q15418),93%
6,PRKG1 (UniProt Q13976),100%
7,FLT4 (UniProt P35916),100%
8,MKNK1 (UniProt Q9BUB5),88%
9,ZAK (UniProt Q9NYL2),81%
10,LTK (UniProt P29376),100%
11,RSK4(Kin.Dom.1-N-terminal),70%
12,ALK(L1196M) (UniProt Q9UM73),67%
13,HIPK2 (UniProt Q9H2X6),79%
14,AMPK-alpha2 (UniProt P54646),100%
15,OSR1 (UniProt O95747),91%
16,NEK5 (UniProt Q6P3R8),94%
17,PIK4CB (UniProt Q9UBF8),97%
18,FGFR3(G697C) (UniProt P22607),78%
19,RPS6KA4(Kin.Dom.2-C-terminal) (UniProt O75676),39%

row,Target,percent of DMSO control binding
1,DYRK1B (UniProt Q9Y463),97%
2,FGFR4 (UniProt P22455),100%
3,TTK (UniProt P33981),75%
4,CDK9 (UniProt P50750),97%
5,DAPK2 (UniProt Q9UIK4),16%
6,RAF1 (UniProt P04049),85%
7,PIK3CG (UniProt P48736),100%
8,PIP5K2C (UniProt Q8TBX8),100%
9,PKN1 (UniProt Q16512),100%
10,EPHA1 (UniProt P21709),60%
11,ERBB3 (UniProt P21860),97%
12,ERK3 (UniProt Q16659),100%
13,EGFR(E746-A750del) (UniProt P00533),99%
14,IGF1R (UniProt P08069),100%
15,ROCK1 (UniProt Q13464),40%
16,MLK3 (UniProt Q16584),100%
17,AMPK-alpha1 (UniProt Q13131),100%
18,PIKFYVE (UniProt Q9Y2I7),83%
19,CDC2L5 (UniProt Q14004),78%
